Sensor-assay potency score (higher = more potent) data for 39 sequences are collected here from the OligoGym collection.
Further: reference of the scale not given here.

For one test, the target named is WNT16. The experiment in a line: pooled miR-30 sensor sort-seq; sequence = guide strand. Conditions: shRNA.
In the case of TTAACAGTTGAAACTGATCTGT, the sensor-assay potency score (higher = more potent) is -0.124.

AAATCTAGGAACTTTCTGCTGA returned a sensor-assay potency score (higher = more potent) of 0.396.

TTCTTTACAAAACACTGTCTTT had a sensor-assay potency score (higher = more potent) of -0.946.

A further test concerns the target WNT4. The description is as above. Conditions: shRNA.
ATGACTTCCAGGTTCCGCTTGC came in with a sensor-assay potency score (higher = more potent) of -0.442.

Sequence TTGAACTGTGCGTTGCGTGGCA yielded a sensor-assay potency score (higher = more potent) of 0.0724.

Sequence TTGCACATCTGCACCTGCCTCT gave a sensor-assay potency score (higher = more potent) of 0.262.

As for TTGCGTGGCACCAGTGCCCTGG, the sensor-assay potency score (higher = more potent) is -0.464.

Turning to TTGTCAGAGCATCCTGACCACT, the sensor-assay potency score (higher = more potent) is -1.18.

Regarding TTGGACGTCTTGTTGCATGTGC, the sensor-assay potency score (higher = more potent) came to 0.653.

In the case of TGGAATTTGCAGCTGCAGCGTT, the sensor-assay potency score (higher = more potent) is -0.943.

As for AAGGAGTCGAGTGTGGAGCAGT, the sensor-assay potency score (higher = more potent) is -0.667.

TACACCAGGTCCTCATCTGTGT returned a sensor-assay potency score (higher = more potent) of -0.668.

Turning to TCGAGTGTGGAGCAGTTCCAGC, the sensor-assay potency score (higher = more potent) was -1.25.

TTTCTCGCACGTCTCCTCCTCT displayed a sensor-assay potency score (higher = more potent) of -0.548.

Sequence TGCACTGTCCTGTCACAGCCGC registered a sensor-assay potency score (higher = more potent) of -1.01.

A further test has as its target WRAP73. The test is described as above. The note with it: shRNA.
The sequence TAACAGGTTTCAGTGTCTGTAA displayed a sensor-assay potency score (higher = more potent) of -0.596.

Regarding TAATCTTTGCAGTCGCGCCGTT, the sensor-assay potency score (higher = more potent) is -0.556.

Consider TACATATTTACAAAAATGCTTT, for which the sensor-assay potency score (higher = more potent) is -1.06.

For the sequence TTGCTGAGGAGGGCCATCGAGT, the sensor-assay potency score (higher = more potent) was -1.36.

The sequence TTGTGCACAAGGACCAGACGGT gave a sensor-assay potency score (higher = more potent) of 0.172.

With TTGCTCTGTCGGTAACAGGTTT, the sensor-assay potency score (higher = more potent) was -1.05.

In turn, TTATACACCACTATCTTGGGAT displayed a sensor-assay potency score (higher = more potent) of 0.881.

TACGTGGACAACAACCGGCCAT gave a sensor-assay potency score (higher = more potent) of -0.35.

TATTTACTCTCTGAGCTCGGGA had a sensor-assay potency score (higher = more potent) of -0.387.

Consider TTTCGGGTTTGCTCTGTCGGTA, for which the sensor-assay potency score (higher = more potent) was -0.96.

In turn, TTGGGAATGTTGTCGTTCCTTG displayed a sensor-assay potency score (higher = more potent) of -0.237.

Turning to TTCGGGTTTGCTCTGTCGGTAA, the sensor-assay potency score (higher = more potent) is -0.662.

A further test has as its target WRB. Described as above. Conditions: shRNA.
TAATACTATACAACTCTTGCTC came in with a sensor-assay potency score (higher = more potent) of 0.423.

Turning to TTATCTTGGCTAATTGAGCTGT, the sensor-assay potency score (higher = more potent) was -0.0399.

For the sequence TAGTGTTGTTCTTTTAACCATA, the sensor-assay potency score (higher = more potent) was -0.891.

The sequence TTGGCTAATTGAGCTGTCCGAG came in with a sensor-assay potency score (higher = more potent) of -0.552.

TCGTCCATCATGTTGACTGTGG had a sensor-assay potency score (higher = more potent) of -0.317.

In turn, ATATCTGGCAAACTCGTCCATC displayed a sensor-assay potency score (higher = more potent) of -0.952.

Sequence TCACATTTCGTACAGATCGAGG showed a sensor-assay potency score (higher = more potent) of -1.13.

For the sequence TTGCATCCAAACACGAAGCTGA, the sensor-assay potency score (higher = more potent) was 0.58.

Consider TTACAGACTAAAATCCAACAGG, for which the sensor-assay potency score (higher = more potent) was -0.429.

Turning to TTGAGCTTATCCGTCATCTTGT, the sensor-assay potency score (higher = more potent) came to 0.602.

The sequence TACTATACAACTCTTGCTCAAC had a sensor-assay potency score (higher = more potent) of -0.82.

TTAAATACAAAACACAAGTTGA had a sensor-assay potency score (higher = more potent) of -0.499.
